Results published in the supplement of paper PMC10849652.
Targets with a hit are over-represented here; the source holds about 7,900 in all. About 0.6% of all pairs of compound and target were hits.

Key:
Experiment in all cases: log2 fold change, soluble protein after heating vs DMSO (PISA); higher = thermal stabilisation; K562 cells, 10 uM, 30 min; active = over 0.2 and 3.5 SD of the protein, either way, in both replicates (recomputed)
erlotinib = compound: C#Cc1cccc(Nc2ncnc3cc(OCCOC)c(OCCOC)cc23)c1 [erlotinib]
Method in brief: (§1)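 Soluble protein was quantified by TMTpro 16plex LC-MS/MS after channel sums were equalised. It was obtained as the supernatant after 21,000xg for 90 min from pooled aliquots of K562 cells (2×10^6 cells/mL, 10 μM compound, 30 min) heated for 3 min across 48°C-58°C and extracted in PBS with 0.5% NP-40 at 4°C. Thermal stability values are relative to control samples and come from duplicates. They are given as log2 fold changes.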

[1] = compound: C/C(=N\NC(=O)C1=CC(=CC=C1)S(=O)(=O)N2CCOCC2)/C3=C(C=CC(=C3)Cl)O
Method in brief: as §1

[2] = compound: C1=CC(=C(C=C1Cl)C2=NC3=NC=CN=C3C(=N2)NC4=CC=NC=C4)F
Method in brief: as §1

[3] = compound: C1=CC(=CC=C1C2=NC3=C(N2)C=C(C=C3)C(=O)N)OC4=CC=C(C=C4)Cl
Method in brief: as §1

[4] = compound: C1=CC2=C(C=CC(=C2)/C=C\3/C(=O)NC(=NCC4=CC=CS4)S3)N=C1
Method in brief: as §1

[5] = compound: C1=CC2=NC=CN=C2C=C1/C=C/3\C(=O)NC(=O)S3
Method in brief: as §1

[6] = compound: C1=CC=C(C=C1)C2=NC(=C(N2)C3=CC=NC=C3)C4=CC(=C(C=C4)Cl)O
Method in brief: as §1

[7] = compound: C1=CC=C2C(=C1)C3=NNC4=CC=CC(=C43)C2=O
Method in brief: as §1

[8] = compound: C1CCN(C1)C(=O)NC2=CC=CC(=C2)NC3=NC=C(C(=N3)NCCC4=CN=CN4)Br
Method in brief: as §1

[9] = compound: C1CN(CCC1(CC2=CC=C(C=C2)Cl)N)C3=NC=NC4=C3C=CN4
Method in brief: as §1

IRAK-1-4 Inhibitor I = compound: C1COCCN1CCN2C3=CC=CC=C3N=C2NC(=O)C4=CC(=CC=C4)[N+](=O)[O-] [IRAK-1-4 Inhibitor I]
Method in brief: as §1

ibrutinib = compound: C=CC(=O)N1CCC[C@@H](n2nc(-c3ccc(Oc4ccccc4)cc3)c3c(N)ncnc32)C1 [ibrutinib]
Method in brief: as §1

[10] = compound: CC(=O)c1cnc2ccc(-c3cc(Cl)c(O)c(Cl)c3)nc2c1N[C@H]1CC[C@H](CN(C)C)CC1
Method in brief: as §1

ralimetinib = compound: CC(C)(C)Cn1c(N)nc2ccc(-c3[nH]c(C(C)(C)C)nc3-c3ccc(F)cc3)nc21 [ralimetinib]
Method in brief: as §1

[11] = compound: CC(C)(O)CC(=O)NCCn1ccc2ncnc(Nc3ccc(Oc4cccc(C(F)(F)F)c4)c(Cl)c3)c21
Method in brief: as §1

[12] = compound: CC(C)C1=C2N=C(C=C(N2N=C1)NCC3=CC=CC=C3)NCCCCCCN
Method in brief: as §1

[13] = compound: CC(C)C[C@@H](C=O)NC(=O)[C@H](CC(C)C)NC(=O)[C@H](CC(C)C)NC(=O)OCc1ccccc1
Method in brief: as §1

pinometostat = compound: CC(C)N(C[C@H]1O[C@@H](n2cnc3c(N)ncnc32)[C@H](O)[C@@H]1O)[C@H]1C[C@@H](CCc2nc3cc(C(C)(C)C)ccc3[nH]2)C1 [pinometostat]
Method in brief: as §1

[14] = compound: CC1=C(C(CC(=O)N1)C2=CC=C(C=C2)C(F)(F)F)C(=O)NC3=C(C=C4C(=C3)C=NN4)F
Method in brief: as §1

[15] = compound: CC1=C(C2=C(C=C1)C(=O)C3=CC=CC=C3N2CCCN)C
Method in brief: as §1

Measured: log2 fold change

NOLC1 isoform 2 (UniProt Q14978)
UniProt Q14978, sequence (Q14978 whole entry, looked up): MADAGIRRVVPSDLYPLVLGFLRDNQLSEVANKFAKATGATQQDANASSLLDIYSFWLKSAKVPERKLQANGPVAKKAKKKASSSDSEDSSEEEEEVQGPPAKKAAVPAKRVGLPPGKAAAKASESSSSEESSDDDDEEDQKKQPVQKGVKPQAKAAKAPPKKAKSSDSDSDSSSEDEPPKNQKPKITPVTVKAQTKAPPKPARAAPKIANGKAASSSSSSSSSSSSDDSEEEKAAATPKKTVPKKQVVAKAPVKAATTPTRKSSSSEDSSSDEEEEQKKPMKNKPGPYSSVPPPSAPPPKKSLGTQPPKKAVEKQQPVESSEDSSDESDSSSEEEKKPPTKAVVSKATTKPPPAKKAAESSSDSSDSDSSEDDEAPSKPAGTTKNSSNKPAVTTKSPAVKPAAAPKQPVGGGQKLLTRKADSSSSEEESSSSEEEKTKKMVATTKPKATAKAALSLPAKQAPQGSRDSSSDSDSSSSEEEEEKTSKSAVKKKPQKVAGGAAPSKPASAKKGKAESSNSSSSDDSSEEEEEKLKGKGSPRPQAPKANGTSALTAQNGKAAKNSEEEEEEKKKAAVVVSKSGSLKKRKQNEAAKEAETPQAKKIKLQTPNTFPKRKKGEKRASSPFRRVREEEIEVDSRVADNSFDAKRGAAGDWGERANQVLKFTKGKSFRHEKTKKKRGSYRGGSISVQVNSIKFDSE
active: [10] -0.305 | [15] -1.4
inactive: erlotinib 0.022 | [1] 0.036 | [2] -0.051 | [3] -0.005 | [4] -0.11 | [5] 0.024 | [6] -0.034 | [7] -0.171 | [8] -0.177 | [9] 0 | IRAK-1-4 Inhibitor I -0.057 | ibrutinib -0.089 | ralimetinib 0.041 | [11] 0.021 | [12] -0.015 | [13] -0.086 | pinometostat -0.011 | [14] -0.023

NCAPH (UniProt Q15003)
UniProt Q15003, sequence (Q15003 whole entry, looked up): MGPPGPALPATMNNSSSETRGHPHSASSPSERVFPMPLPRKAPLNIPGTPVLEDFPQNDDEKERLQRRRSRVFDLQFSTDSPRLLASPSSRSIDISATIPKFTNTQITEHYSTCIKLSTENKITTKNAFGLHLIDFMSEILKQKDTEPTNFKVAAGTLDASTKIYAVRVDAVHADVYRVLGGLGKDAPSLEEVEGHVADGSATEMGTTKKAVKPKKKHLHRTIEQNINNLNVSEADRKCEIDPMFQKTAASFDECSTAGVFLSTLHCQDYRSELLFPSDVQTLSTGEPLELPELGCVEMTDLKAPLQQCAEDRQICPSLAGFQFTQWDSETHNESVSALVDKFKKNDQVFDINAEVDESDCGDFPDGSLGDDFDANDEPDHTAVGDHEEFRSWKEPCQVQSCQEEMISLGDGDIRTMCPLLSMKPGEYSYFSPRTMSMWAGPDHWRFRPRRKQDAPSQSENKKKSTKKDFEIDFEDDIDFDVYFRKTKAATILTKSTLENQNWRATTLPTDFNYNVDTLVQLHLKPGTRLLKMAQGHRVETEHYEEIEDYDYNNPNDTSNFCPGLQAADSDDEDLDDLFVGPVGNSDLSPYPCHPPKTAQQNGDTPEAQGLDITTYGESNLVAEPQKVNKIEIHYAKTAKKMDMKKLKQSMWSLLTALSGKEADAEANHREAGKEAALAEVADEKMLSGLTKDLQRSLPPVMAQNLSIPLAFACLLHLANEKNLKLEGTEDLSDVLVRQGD
inactive: erlotinib 0.201 | [1] 0.09 | [2] 0.008 | [3] -0.059 | [4] 0.024 | [5] 0.022 | [6] -0.009 | [7] 0.02 | [8] -0.004 | [9] -0.096 | IRAK-1-4 Inhibitor I -0.124 | ibrutinib -0.045 | [10] 0.097 | ralimetinib 0.007 | [11] -0.094 | [12] -0.023 | [13] 0.02 | pinometostat 0.08 | [14] 0.017 | [15] -0.006

OGFR (UniProt Q9NZT2)
UniProt Q9NZT2, sequence (Q9NZT2 whole entry, looked up): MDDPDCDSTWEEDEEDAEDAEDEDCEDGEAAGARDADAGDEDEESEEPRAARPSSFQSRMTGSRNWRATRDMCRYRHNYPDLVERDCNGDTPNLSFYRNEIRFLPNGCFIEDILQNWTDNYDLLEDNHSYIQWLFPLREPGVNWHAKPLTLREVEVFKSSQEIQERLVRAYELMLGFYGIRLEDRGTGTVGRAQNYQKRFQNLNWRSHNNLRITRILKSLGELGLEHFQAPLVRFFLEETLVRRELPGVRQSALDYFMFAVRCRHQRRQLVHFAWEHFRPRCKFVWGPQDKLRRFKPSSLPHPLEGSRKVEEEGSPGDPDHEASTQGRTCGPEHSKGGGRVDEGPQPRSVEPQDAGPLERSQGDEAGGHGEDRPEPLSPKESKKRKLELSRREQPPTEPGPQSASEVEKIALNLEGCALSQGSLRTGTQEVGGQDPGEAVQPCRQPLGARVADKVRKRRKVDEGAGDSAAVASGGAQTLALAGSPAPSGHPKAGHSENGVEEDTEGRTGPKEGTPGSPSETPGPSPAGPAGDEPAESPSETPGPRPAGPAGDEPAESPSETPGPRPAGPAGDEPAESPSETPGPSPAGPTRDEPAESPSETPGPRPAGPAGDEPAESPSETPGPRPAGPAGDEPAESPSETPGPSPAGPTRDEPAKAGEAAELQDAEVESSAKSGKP
inactive: erlotinib 0.009 | [1] 0.207 | [2] -0.011 | [3] 0.107 | [4] 0.131 | [5] -0.157 | [6] 0.027 | [7] -0.085 | [8] 0.028 | [9] -0.132 | IRAK-1-4 Inhibitor I -0.023 | ibrutinib 0.001 | [10] -0.235 | ralimetinib -0.014 | [11] 0.109 | [12] -0.028 | [13] -0.008 | pinometostat 0.149 | [14] 0.036 | [15] 0.044

NEK3 (UniProt P51956)
UniProt P51956, sequence (P51956 whole entry, looked up): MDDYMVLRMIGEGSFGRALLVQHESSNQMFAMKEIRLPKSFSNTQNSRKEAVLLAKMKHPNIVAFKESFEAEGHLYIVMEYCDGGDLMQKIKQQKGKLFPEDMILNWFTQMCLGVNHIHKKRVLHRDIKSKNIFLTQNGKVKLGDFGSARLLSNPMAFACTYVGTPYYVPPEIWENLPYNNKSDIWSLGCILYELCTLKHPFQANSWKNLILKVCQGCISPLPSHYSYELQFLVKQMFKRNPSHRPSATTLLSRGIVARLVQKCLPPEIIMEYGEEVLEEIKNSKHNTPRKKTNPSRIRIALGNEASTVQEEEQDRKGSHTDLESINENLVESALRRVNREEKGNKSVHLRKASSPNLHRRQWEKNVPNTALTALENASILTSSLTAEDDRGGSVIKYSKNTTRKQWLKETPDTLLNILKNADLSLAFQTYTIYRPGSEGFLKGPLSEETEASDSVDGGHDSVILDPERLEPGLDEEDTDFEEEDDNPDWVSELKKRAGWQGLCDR
inactive: erlotinib 0.003 | [1] -0.011 | [2] 0.096 | [3] 0.06 | [4] -0.063 | [6] 0.039 | [7] -0.05 | [8] -0.141 | [9] 0.103 | IRAK-1-4 Inhibitor I 0.104 | [10] -0.184 | ralimetinib -0.168 | [11] -0.015 | [12] 0.127 | [13] 0.098 | pinometostat -0.015 | [14] -0.028 | [15] 0.018

OAT (UniProt P04181)
UniProt P04181, sequence (P04181 whole entry, looked up): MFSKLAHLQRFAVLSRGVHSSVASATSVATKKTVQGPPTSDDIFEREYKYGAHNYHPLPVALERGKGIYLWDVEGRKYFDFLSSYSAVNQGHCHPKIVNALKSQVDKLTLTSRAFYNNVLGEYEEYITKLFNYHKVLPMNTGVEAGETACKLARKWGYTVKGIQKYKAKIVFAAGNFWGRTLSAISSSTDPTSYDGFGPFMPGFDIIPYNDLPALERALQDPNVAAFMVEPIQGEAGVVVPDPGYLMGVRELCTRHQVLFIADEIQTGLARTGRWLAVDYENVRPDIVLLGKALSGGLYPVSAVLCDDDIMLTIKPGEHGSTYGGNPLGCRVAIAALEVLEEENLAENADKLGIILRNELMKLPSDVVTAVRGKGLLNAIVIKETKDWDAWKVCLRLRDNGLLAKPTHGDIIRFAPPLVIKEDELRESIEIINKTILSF
active: [12] -0.245
inactive: erlotinib 0.063 | [1] 0.099 | [2] 0.045 | [3] -0.091 | [4] 0.042 | [5] -0.151 | [6] -0.183 | [7] -0.001 | [8] -0.037 | [9] -0.023 | IRAK-1-4 Inhibitor I 0.044 | ibrutinib -0.006 | [10] -0.044 | ralimetinib -0.053 | [11] -0.113 | [13] 0.007 | pinometostat -0.027 | [14] -0.006 | [15] -0.007

NIPSNAP2 (UniProt O75323)
UniProt O75323, sequence (O75323 whole entry, looked up): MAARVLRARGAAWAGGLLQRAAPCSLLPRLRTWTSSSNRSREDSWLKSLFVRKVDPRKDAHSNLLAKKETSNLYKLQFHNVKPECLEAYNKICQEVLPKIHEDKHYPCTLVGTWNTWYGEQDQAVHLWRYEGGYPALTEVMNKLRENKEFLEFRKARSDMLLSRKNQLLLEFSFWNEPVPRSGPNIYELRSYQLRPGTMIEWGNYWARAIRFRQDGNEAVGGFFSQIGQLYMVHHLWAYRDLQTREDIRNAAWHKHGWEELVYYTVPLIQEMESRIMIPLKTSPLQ
inactive: erlotinib 0.024 | [1] 0.065 | [2] 0.076 | [3] 0.106 | [4] 0.044 | [5] -0.079 | [6] 0.071 | [7] 0.041 | [8] 0.01 | [9] 0.007 | IRAK-1-4 Inhibitor I 0.018 | ibrutinib 0.115 | [10] -0.084 | ralimetinib -0.054 | [11] 0.049 | [12] 0.014 | [13] -0.015 | pinometostat -0.034 | [14] 0.002 | [15] 0.031

NMRAL1 (UniProt Q9HBL8)
UniProt Q9HBL8, sequence (Q9HBL8 whole entry, looked up): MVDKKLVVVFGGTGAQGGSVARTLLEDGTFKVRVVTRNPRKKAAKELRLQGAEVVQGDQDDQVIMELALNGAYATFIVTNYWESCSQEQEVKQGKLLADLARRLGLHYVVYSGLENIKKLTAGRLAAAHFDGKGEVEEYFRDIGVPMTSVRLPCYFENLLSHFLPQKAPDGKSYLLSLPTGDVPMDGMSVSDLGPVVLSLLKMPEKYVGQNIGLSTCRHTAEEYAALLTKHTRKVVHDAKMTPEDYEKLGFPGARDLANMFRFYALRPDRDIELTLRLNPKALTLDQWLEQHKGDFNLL
inactive: erlotinib 0.239 | [1] -0.118 | [3] -0.054 | [4] 0.098 | [5] 0.141 | [6] 0.029 | [7] 0.273 | [8] -0.055 | [9] 0.037 | IRAK-1-4 Inhibitor I 0.058 | [10] 0.467 | ralimetinib -0.016 | [11] -0.121 | [12] 0 | [13] -0.007 | pinometostat 0 | [14] -0.257 | [15] 0.281
active: [2] 0.841 | ibrutinib 0.874

OSBPL3 (UniProt Q9H4L5)
UniProt Q9H4L5, sequence (Q9H4L5 whole entry, looked up): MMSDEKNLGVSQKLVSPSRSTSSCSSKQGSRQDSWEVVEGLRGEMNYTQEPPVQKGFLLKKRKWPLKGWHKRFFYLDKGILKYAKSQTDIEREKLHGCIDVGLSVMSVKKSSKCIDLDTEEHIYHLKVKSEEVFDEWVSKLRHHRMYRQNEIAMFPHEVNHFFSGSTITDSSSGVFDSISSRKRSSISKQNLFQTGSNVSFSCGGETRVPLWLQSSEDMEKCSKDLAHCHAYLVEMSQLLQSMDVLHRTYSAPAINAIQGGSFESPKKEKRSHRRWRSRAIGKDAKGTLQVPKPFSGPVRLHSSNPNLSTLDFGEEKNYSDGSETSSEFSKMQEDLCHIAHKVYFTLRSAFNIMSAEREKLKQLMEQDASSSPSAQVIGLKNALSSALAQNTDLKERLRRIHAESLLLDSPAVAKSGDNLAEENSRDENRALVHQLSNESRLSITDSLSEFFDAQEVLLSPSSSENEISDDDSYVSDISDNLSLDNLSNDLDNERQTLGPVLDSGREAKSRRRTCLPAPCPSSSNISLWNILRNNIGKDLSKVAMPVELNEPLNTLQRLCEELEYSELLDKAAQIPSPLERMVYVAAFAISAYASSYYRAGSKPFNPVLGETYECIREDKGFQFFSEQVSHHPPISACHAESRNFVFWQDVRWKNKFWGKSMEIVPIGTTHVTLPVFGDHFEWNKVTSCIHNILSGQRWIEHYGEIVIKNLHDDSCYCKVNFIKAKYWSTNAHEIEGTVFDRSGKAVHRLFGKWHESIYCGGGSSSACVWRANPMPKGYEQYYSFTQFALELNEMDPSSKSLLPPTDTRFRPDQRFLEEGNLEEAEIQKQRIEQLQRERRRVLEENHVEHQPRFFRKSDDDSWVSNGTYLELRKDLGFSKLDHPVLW
active: erlotinib 1.67
inactive: [1] 0.15 | [2] -0.147 | [3] 0.165 | [4] 0.094 | [6] 0.255 | [7] 0.16 | [8] -0.021 | [9] -0.078 | IRAK-1-4 Inhibitor I -0.083 | [10] -0.277 | ralimetinib 0.309 | [11] 0.252 | [12] 0.506 | [13] 0.206 | pinometostat 0.204 | [14] -0.165 | [15] -0.069
